Screening data (PubChem)
Only some compounds are listed: those with a hit (about 4.1% of all), similar ones and a draw of the others.
NR3A LBD binder = binders of NR3A ligand-binding domain, primary screen, biophysical, differential scanning fluorimetry, uHTS; Tm shift relative to glycine control, % at 25 µM; AID 1259313, 2017; 2.5% of 340,000 active; NR3A LBD differential scanning fluorimetry, Tm shift; 0% = protein alone, 100% = glycine-bound protein; Glutamate receptor ionotropic, NMDA 3A (GRIN3A) ligand-binding domain;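 active = melting temperature shift of at least 10% of the positive control shift, at one fixed dose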
p-CIP stab down = p/CIP-EGFP fusion destabilizers, primary screen, fluorescence, F442A cells | Q05BA5 | 16 h | decrease of EGFP signal, % at 10 µM | 0.01% of 290,000 active | AID 1984, 2009;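 active = EGFP signal decrease of at least 30% at 10 µM or well 3 SD below plate mean, unless failing retest; inactive = the rest, including hits failing retest or dose response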
FAS-TE inh = FAS thioesterase domain inhibitors, primary screen, biochemical, fluorescence intensity, uHTS. 0.67% of 360,000 active. recombinant FAS-TE, OMFH fluorogenic substrate, fluorescence endpoint. inhibition, % at 15 µM. Fatty acid synthase (Homo sapiens), P49327;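 active = compounds whose normalised, plate-corrected inhibition of enzyme fluorescence in the single-dose primary screen is 50% or more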
MIN6 prolif = inducers of MIN6 beta-cell proliferation, primary screen, ATP luminescence, uHTS; MIN6 cells proliferation, ATPlite luminescence, 48 h; cells starved in 0.2% serum; 100% = growth in 10% serum; proliferation, % at 10 µM; 0.29% of 330,000 active;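 active = compounds whose signal lies at least 3.5 SD above the mean of all wells on their plate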
MPTP inh = mitochondrial permeability transition pore inhibitors, primary screen, biochemical, isolated mouse mitochondria, absorbance | AID 602449, 2012 | Ca2+ swelling absorbance, 30 min | inhibition, % at 10 µM | 1.4% of 360,000 active;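 active = inhibition of 50% or more, scaled per plate between neutral and stimulator controls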
Numbers stand for hits; i = inactive; nt = no result given.

SMILES	NR3A LBD binder	p-CIP stab down	FAS-TE inh	MIN6 prolif	MPTP inh
COc1ccc(CCC(=O)Nc2ccc(C)c(S(=O)(=O)N(C)C)c2)cc1OC	i	i	i	i	i
O=C(N/N=C/c1cccc(C(F)(F)F)c1)c1cc2c(s1)-c1ccccc1CC2	14	i	i	i	i
Cc1[nH]c2ccccc2c1/C=N/Nc1ccc([N+](=O)[O-])cc1	25	i	i	nt	i
CCSC1=C(C#N)C2(CCCCC2)C2=C(CC(C)(C)CC2=O)N1	i	i	i	i	i
Cc1nn(Cc2ccccc2)c(C)c1/C=N/NC(=O)CNc1cccc(C(F)(F)F)c1	13	i	i	i	i
O=C(Nc1cc([N+](=O)[O-])c2[nH]c(=O)c3ccccc3c2c1)C(F)(F)F	44	nt	i	nt	i
COCCNC(=S)N(CCc1c(C)[nH]c2ccc(F)cc12)Cc1cccnc1	13	i	i	i	i
Cc1cc(C(=O)N/N=C/c2ccc(-c3ccc(C)c(Cl)c3)o2)n[nH]1	15	i	i	i	i
O=S1(=O)CCC(NC(=S)NCCNC(=S)NC2CCS(=O)(=O)C2)C1 (stereo unspecified)	20.5	i	i	i	i
CCCc1cc(C(=O)Nc2cccc(C(C)=O)c2)no1	i	i	i	i	i
O=C1NN=C2CCCCCCC12 (stereo unspecified)	nt	nt	i	nt	i
O=c1cc(-c2ccc(O)cc2)oc2cc(O)cc(O)c12	17	nt	i	i	i
CC(=O)N/C(=C\c1ccc(F)cc1)C(=O)NC(Cc1c[nH]c2ccccc12)C(=O)O (stereo unspecified)	13.7	i	i	i	i
CC1=Nc2ccccc2/C1=C\c1nc(-c2ccc(F)cc2)oc1O	30.2	i	i	i	i
